What was measured:
Test in all cases: thermal shift delta Tm vs DMSO control; higher = stronger stabilization (binding)
Conditions in all cases: 12.5 µM; protein concentration 2 µM
LOC_OS04G57630-cb004 = test system: LOC_OS04G57630-cb004
Method in brief: (§1)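 Rice kinase domain constructs were expressed in E. coli, purified, and tested by differential scanning fluorimetry with compound added in DMSO. Each well of a 96-well plate held 19.5 μl of 2 μM kinase in 100 mM potassium phosphate pH 7.5, 150 mM NaCl, 10% glycerol and 5 × SYPRO Orange, and fluorescence was read from 25°C to 95°C at 0.05°C/s. The melting temperature shift is the mean of triplicates, taken against protein with DMSO alone after Boltzmann fitting.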

LOC_OS05G07850-cb002 = test system: LOC_OS05G07850-cb002
Method in brief: as §1

LOC_OS05G16824-cb004 = test system: LOC_OS05G16824-cb004
Method in brief: as §1

LOC_OS05G28520-cb001 = test system: LOC_OS05G28520-cb001
Method in brief: as §1

LOC_OS05G30820-cb001 = test system: LOC_OS05G30820-cb001
Method in brief: as §1

LOC_OS05G43570-cb004 = test system: LOC_OS05G43570-cb004
Method in brief: as §1

LOC_OS06G16330-cb003 = test system: LOC_OS06G16330-cb003
Method in brief: as §1

LOC_OS06G22820-cb001 = test system: T1, LOC_OS06G22820-cb001
T1 sequence (whole entry): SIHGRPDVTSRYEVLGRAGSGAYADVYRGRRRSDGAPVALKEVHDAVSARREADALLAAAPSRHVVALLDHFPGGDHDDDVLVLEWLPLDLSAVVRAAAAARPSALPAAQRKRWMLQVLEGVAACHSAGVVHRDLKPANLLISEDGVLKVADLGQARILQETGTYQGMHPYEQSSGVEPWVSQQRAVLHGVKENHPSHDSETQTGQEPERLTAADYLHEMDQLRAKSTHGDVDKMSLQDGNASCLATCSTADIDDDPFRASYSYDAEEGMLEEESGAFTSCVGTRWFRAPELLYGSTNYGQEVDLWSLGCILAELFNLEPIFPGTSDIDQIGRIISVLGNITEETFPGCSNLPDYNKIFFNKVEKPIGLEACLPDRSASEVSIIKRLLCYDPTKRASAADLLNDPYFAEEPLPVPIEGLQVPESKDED
Method in brief: as §1

LOC_OS07G06570-cb004 = test system: LOC_OS07G06570-cb004
Method in brief: as §1

LOC_OS07G07230-cb001 = test system: LOC_OS07G07230-cb001
Method in brief: as §1

LOC_OS06G16330-cb003, sequence (as listed by the source): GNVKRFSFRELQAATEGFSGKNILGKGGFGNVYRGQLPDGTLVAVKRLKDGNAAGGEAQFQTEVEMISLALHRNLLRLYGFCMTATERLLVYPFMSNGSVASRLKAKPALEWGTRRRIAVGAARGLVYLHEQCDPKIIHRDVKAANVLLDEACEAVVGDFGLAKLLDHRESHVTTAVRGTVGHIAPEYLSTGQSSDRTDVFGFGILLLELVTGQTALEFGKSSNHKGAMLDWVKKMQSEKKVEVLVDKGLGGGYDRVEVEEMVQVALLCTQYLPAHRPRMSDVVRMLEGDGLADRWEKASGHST

| SMILES | thermal shift delta Tm (LOC_OS04G57630-cb004) [°C] | thermal shift delta Tm (LOC_OS05G07850-cb002) [°C] | thermal shift delta Tm (LOC_OS05G16824-cb004) [°C] | thermal shift delta Tm (LOC_OS05G28520-cb001) [°C] | thermal shift delta Tm (LOC_OS05G30820-cb001) [°C] | thermal shift delta Tm (LOC_OS05G43570-cb004) [°C] | thermal shift delta Tm (LOC_OS06G16330-cb003) [°C] | thermal shift delta Tm (LOC_OS06G22820-cb001) [°C] | thermal shift delta Tm (LOC_OS07G06570-cb004) [°C] | thermal shift delta Tm (LOC_OS07G07230-cb001) [°C] |
| --- | --- | --- | --- | --- | --- | --- | --- | --- | --- | --- |
| CO[C@@H](C(=O)N1Cc2[nH]nc(NC(=O)c3ccc(N4CCN(C)CC4)cc3)c2C1)c1ccccc1 | 2.02 | 6.58 | 5.14 | 0.31 | 0.48 | 0.25 | 7.87 | 2.69 | 0.66 | 0 |
| O=C(Nc1ccc(-c2ccnc(Nc3ccc(N4CCOCC4)cc3)n2)cc1)C1CCCN1 (stereo not given) | 0.39 | 8.89 | -1.75 | 0.58 | 0.48 | 0.34 | 2.94 | 0.34 | 1.36 | 0.39 |
| C=CC(=O)Nc1cc(Nc2nccc(-c3cn(C)c4ccccc34)n2)c(OC)cc1N(C)CCN(C)C [Osimertinib (AZD9291)] | 0.2 | 13.5 | -1.95 | 0.53 | 0.54 | 0.3 | 5.5 | 0.25 | 1.03 | 0.47 |
| CN1CC(O)C2=C/C(=N/NC(N)=O)C(=O)C=C21 (stereo not given) [Carbazochrome] | -0.07 | 1.06 | -3.49 | -0.11 | 0.11 | 0.35 | 0.27 | 0.09 | 0.68 | 0.58 |
| FC(F)c1nc2ccccc2n1-c1nc(N2CCOCC2)nc(N2CCOCC2)n1 | 0.39 | 0.04 | 1.24 | 0.54 | 0.54 | 0.5 | 0.49 | 0.93 | 0.84 | 0.3 |
| Cc1cc([C@@H](C)Nc2ccccc2C(=O)O)c2nc(N3CCOCC3)cc(=O)n2c1 | 0.31 | -0.01 | -0.08 | 0.3 | 0.51 | 0.63 | -0.44 | 0.63 | 1.04 | -0.17 |
| CCN(CC)CCCCNc1ncc2cc(-c3cc(OC)cc(OC)c3)c(NC(=O)NC(C)(C)C)nc2n1 | -0.1 | -0.15 | -2.16 | 0.72 | 0.45 | 0.68 | -0.04 | 0.57 | 1.02 | 0.36 |
| C=CC(=O)Nc1cccc(Nc2nc(Nc3ccc(NC4CN(CCF)C4)cc3OC)ncc2C(F)(F)F)c1 | 0.41 | 6.71 | 1.25 | 0.72 | 0.43 | 0.24 | -0.88 | 0.16 | 1.07 | 0.62 |
| Cn1cc(-c2ccc3c(c2)CCN3C(=O)Cc2cccc(C(F)(F)F)c2)c2c(N)ncnc21 | 1.69 | 6.67 | 1.91 | 0.55 | 0.78 | 0.46 | 2.76 | 0.97 | 0.97 | 4.19 |
| CC(C)c1c2cc(-c3ccnc(NC4CCC(NC5CCOCC5)CC4)n3)ccc2nn1C (stereo not given) | 1.43 | 6.4 | -6.14 | 0.56 | 0.45 | 0.57 | 3.01 | 0.19 | 1.62 | 0.55 |
| O=C1NC(=O)C(=Cc2ccc(-c3ccc(F)cc3)o2)S1 (stereo in doubt) | 0.48 | 1.37 | -3.64 | 0.89 | 0.73 | 1.06 | 0.12 | 0.65 | 0.53 | 0.04 |
| CCOc1ccn(-c2ccc(F)cc2)c(=O)c1C(=O)Nc1ccc(Oc2ccnc(N)c2Cl)c(F)c1 | 0.68 | 11.6 | 1.29 | 0.56 | 0.42 | 1.2 | 4.26 | 0.43 | 0.64 | 0.01 |
| CN1CCN(c2ccc(C(=O)Nc3n[nH]c4ccc(Cc5cc(F)cc(F)c5)cc34)c(NC3CCOCC3)c2)CC1 [Entrectinib (RXDX-101)] | 2.05 | 10.2 | 5.23 | 3.71 | 0.38 | 0.47 | 8.44 | 0.27 | 0.88 | 0.63 |
| CCCCNc1ncc2c(-c3ccc(CN4CCN(C)CC4)cc3)cn([C@H]3CC[C@H](O)CC3)c2n1 | 6.55 | 11.9 | 15.5 | 0.68 | 1.96 | 0.44 | 13.5 | 0.17 | 0.92 | -0.01 |
| N#CC(=C(/N)Sc1ccccc1N)/C(C#N)=C(\N)Sc1ccccc1N | -0.53 | -1.4 | -1.67 | 1.16 | 0.39 | 0.33 | 1.2 | 1.19 | -0.22 | 0.58 |
| Oc1cccc(-c2nc(N3CCOCC3)c3oc4ncccc4c3n2)c1 | -0.25 | 0.47 | 1.57 | 0.51 | 0.49 | 0.69 | 0.07 | 0.82 | 1.15 | 0.33 |
| Cc1c[nH]c(/C=C2\C(=O)Nc3ccccc32)c1CCC(=O)O | 0.5 | 6.66 | 7.29 | 0.67 | 2.14 | 0.11 | 9.94 | 0.18 | 0.84 | 0.79 |
| O=S(=O)(NCCNC/C=C/c1ccc(Br)cc1)c1cccc2cnccc12 | -0.1 | 2.68 | -0.59 | -0.13 | 0.53 | 0.62 | 0.87 | 0.31 | 1.14 | 0.17 |
| O=C1c2ccc(Nc3ccc(F)cc3F)cc2CCc2ccc(OC[C@H](O)CO)cc21 [Skepinone-L] | -0.62 | 1.02 | -0.73 | 0.27 | 0.6 | 0.4 | -0.23 | 0.53 | 0.41 | -0.05 |
| CN1CCN(c2ccc3nc(-c4c(N)c5c(F)cccc5[nH]c4=O)[nH]c3c2)CC1 [Dovitinib (TKI-258, CHIR-258)] | 1.24 | 6.74 | 12.6 | 1.08 | 0.71 | 0.77 | 3.64 | 0.56 | 1.13 | 0.36 |
